Assay [1] can be described thus: inhibitors of TNFa-induced NFkB p65 translocation, primary screen, imaging, HUVEC, MLSMR starter and 10KST1 sets (AID 438).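 Further: compound added about 3h40 before a 20 min TNFalpha stimulation.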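 On inhibition: signal is the nuclear over cytoplasmic p65 intensity ratio per well.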 The following applies: HUVEC TNFa-induced p65 nuclear translocation; cell count: measured here: nuclei count (cytotoxicity indicator), at 2.08 µM; inhibition: at 2 µM, stronger effect = higher value, 0% TNFa-plus-vehicle, 100% no-TNFa wells.
Assay [2] in a line: inhibitors of mutant huntingtin aggregation, primary screen, imaging, exon1htt(103Q)mCFP cells, high-content imaging (AID 483;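 active means visual image review flags a hit and inhibition of aggregation exceeds 20%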;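 further: compound exposure lasted 3 days before fixation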;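 on nuclei count: percent of the per-plate median nuclei count of sample wells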). The following applies: exon1htt(103Q)mCFP cell line, aggregate imaging, at 2 µM; inhibition of aggregation: stronger effect = higher value; nuclei count: measured here: cell count, toxicity.
A short description of assay [3]: inhibitors of E-selectin induction by TNFa, primary screen, imaging, HUVEC, immunofluorescence, MLSMR starter and 10KST1 sets (AID 487;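 active means visually confirmed hit in the image check and inhibition above 20%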;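 on inhibition: signal is fraction of cell area covered by stained E-selectin grains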;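 on nuclei count: 100% = median nuclei count of all wells on the same plate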). The following applies: HUVEC TNFalpha-induced E-selectin immunofluorescence imaging, at 2 µM; inhibition: stronger effect = higher value; nuclei count: measured here: cell number, toxicity.
Assay [4] deals with Voltage-gated potassium channel subunit beta-2 (Rattus norvegicus) (UniProt P62483). Nature of the assay: KvBeta enzyme negative modulators, primary screen, biochemical, NADPH fluorescence (AID 622;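 active means fluorescence slope higher than the sample average by over 3 SD, cut at about -0.22 in these data, passing the limit was not always enough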;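 further: slope of raw intensity against log time taken from 70 to 1610 s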). The conditions noted are these: recombinant KvBeta, 4-cyanobenzaldehyde reduction, at 10 µM, stronger effect = higher value.
The target is the same in assay [5]. Nature of the assay: KvBeta positive modulators, primary screen, biochemical, NADPH fluorescence (AID 623;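 active means NADPH fluorescence slope more negative than the mean of all samples by about 3 SD, 99.7% confidence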;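 further: fluorescence intensity change per second fitted from 20 to 320 s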). The conditions noted are these: Recombinant KvBeta, NADPH fluorescence decrease slope, 10 min; at 10 µM; stronger effect = lower value.
Assay [6] concerns the target Alpha-2C adrenergic receptor (Homo sapiens) (UniProt P18825). Nature of the assay: modulators of alpha2C/GIRK thallium flux, primary screen, cell-based, HEK293 alpha2C/GIRK1/2 (AID 624;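 active means fluorescence slope after compound addition differing from the mean of all screened samples at 99.7% confidence, in either direction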;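 further: slope of fluorescence ratio to pre-addition baseline per second over 15 to 24 s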). The conditions noted are these: thallium flux BTC fluorescence, at 10 µM, actives lie on both sides.
Assay [7] can be described thus: inhibitors of Sendai virus-induced IRF3 signaling, primary screen, TLR/RLR signaling modifier project, cell-based, Sendai virus stimulus, luciferase, 10K MLSCN set (AID 602276;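 active means inhibition at or above 50% at 10 µM; inactive means inhibition below 50%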;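 further: firefly luciferase from ISG56 promoter only with Renilla not read in this screen; 0% = Sendai virus plus DMSO and 100% = medium plus DMSO without virus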). The conditions noted are these: HEK293 RL24 IRF3 luciferase reporter, at 10 µM, stronger effect = higher value. On the technique in general: A reporter such as luciferase makes a cellular process visible.

Assay [8] in a line: inhibitors of poly I:C-induced TLR3 signaling, primary screen, cell-based, poly I:C stimulus, luciferase, 10K MLSCN set (AID 602277;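 active means inhibition of the reporter signal at or above 50%; inactive means inhibition below 50%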). The conditions noted are these: HEK293-TLR3 RL24 IRF3 luciferase reporter, at 10 µM, stronger effect = higher value.

The source made the active and inactive calls.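 How the source made its calls, unless noted: active means inhibition above 20% together with a positive visual image hit; inconclusive means visual image hit but inhibition not above 20%; inactive means no visual image hit.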

Chain of Voltage-gated potassium channel subunit beta-2 (Rattus norvegicus) (P62483 whole entry, looked up): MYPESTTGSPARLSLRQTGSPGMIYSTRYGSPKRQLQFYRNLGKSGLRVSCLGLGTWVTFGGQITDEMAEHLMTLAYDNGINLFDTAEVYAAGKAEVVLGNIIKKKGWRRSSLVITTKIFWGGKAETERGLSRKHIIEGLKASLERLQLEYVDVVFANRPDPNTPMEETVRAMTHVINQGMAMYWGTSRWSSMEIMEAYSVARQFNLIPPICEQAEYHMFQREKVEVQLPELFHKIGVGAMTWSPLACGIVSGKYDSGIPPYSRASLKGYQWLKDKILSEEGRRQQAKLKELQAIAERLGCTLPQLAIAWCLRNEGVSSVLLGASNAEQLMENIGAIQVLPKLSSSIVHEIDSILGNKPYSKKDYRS
Chain of Alpha-2C adrenergic receptor (Homo sapiens) (P18825 whole entry, looked up): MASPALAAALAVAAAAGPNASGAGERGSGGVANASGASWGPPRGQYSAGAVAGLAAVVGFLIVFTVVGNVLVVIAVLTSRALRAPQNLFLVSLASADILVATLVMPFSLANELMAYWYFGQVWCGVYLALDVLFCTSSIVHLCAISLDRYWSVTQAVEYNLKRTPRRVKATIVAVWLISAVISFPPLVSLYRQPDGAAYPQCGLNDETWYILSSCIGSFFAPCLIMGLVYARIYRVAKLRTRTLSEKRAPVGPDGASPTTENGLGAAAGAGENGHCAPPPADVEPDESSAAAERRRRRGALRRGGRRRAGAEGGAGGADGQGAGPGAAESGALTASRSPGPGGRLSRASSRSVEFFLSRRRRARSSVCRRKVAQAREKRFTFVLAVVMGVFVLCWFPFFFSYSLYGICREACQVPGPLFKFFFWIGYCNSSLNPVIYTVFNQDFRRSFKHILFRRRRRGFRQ

Turning to `CCOc1ccc(N(CC(=O)NC2CCCC(C)C2C)S(=O)(=O)c2c(C)noc2C)cc1` (centres undefined), in assay [1], the cell count was determined as 872. The inhibition is 4% (inactive) in assay [1], -33.2% (inactive) in assay [3], 1.67% (inactive) in assay [7] and 38.3% (inactive) in assay [8]. For the same compound, the inhibition of aggregation in assay [2] is 20.7% (inactive). The nuclei count turned out to be 131% in assay [2] and 111% in assay [3]. For the same compound, the fluorescence slope in assay [4] is -0.612 (inactive). Moreover, in assay [5], the NADPH fluorescence slope is 7.5e-06 (inactive). In addition, the slope in assay [6] was 0.00653 (inactive).
On to `COC(=O)c1ccc(C2C(C#N)=C(N)Oc3cc(C)n(C)c(=O)c32)cc1` (centres undefined), for which the cell count in assay [1] came out at 551. Further, the inhibition in assay [1] is -11.1% (inactive); in assay [3] it was -1.7% (inactive); in assay [7], 9.77% (inactive); in assay [8] it was 6% (inactive). Moreover, the inhibition of aggregation in assay [2] was 0.4% (inactive). Also, the nuclei count in assay [2] and in assay [3] was 111% in each case. Moreover, the fluorescence slope in assay [4] was -0.499 (inactive). For the same compound, the NADPH fluorescence slope in assay [5] was -4.1e-05 (inactive). The slope in assay [6] was 0.00425 (inactive).
For the compound `O=S(=O)(c1ccc(S(=O)(=O)N(Cc2ccco2)Cc2ccccc2Cl)cc1)N1CCCC1`, in assay [1], the cell count came out at 818. The inhibition is -6.1% (inactive) in assay [1], -38.1% (inactive) in assay [3], 8.74% (inactive) in assay [7] and 28% (inactive) in assay [8]. Also, in assay [2], the inhibition of aggregation is -2.8% (inactive). Besides, the figures for the nuclei count in assay [2] and in assay [3] were 108% and 126%, respectively. Besides, in assay [4], the fluorescence slope is -0.587 (inactive). Moreover, the NADPH fluorescence slope in assay [5] was -3.1e-05 (inactive). Further, in assay [6], the slope was 0.00951 (inactive).
As for `O=C(CSc1nnnn1C1CCCC1)NCc1ccc2c(c1)OCO2`, in assay [1], the cell count was found to be 816. Further, the inhibition was -13.2% (inactive) in assay [1], -15.5% (inactive) in assay [3], 1% (inactive) in assay [7] and 22.3% (inactive) in assay [8]. For the same compound, the inhibition of aggregation in assay [2] was 3% (inactive). For the same compound, the nuclei count amounted to 87.9% in assay [2] and 138% in assay [3]. Also, the fluorescence slope in assay [4] is -0.475 (inactive). The NADPH fluorescence slope in assay [5] is -4.8e-05 (inactive). Also, the slope in assay [6] is 0.00594 (inactive).
Consider `Cc1ccc(-c2cc(C(F)F)n3ncc(C(=O)N4CCN(c5ccccn5)CC4)c3n2)cc1`, for which, in assay [1], the cell count amounted to 829. In addition, the inhibition is -1.7% (inactive) in assay [1], -56.7% (inactive) in assay [3], 17.4% (inactive) in assay [7] and 42.8% (inactive) in assay [8]. In addition, the inhibition of aggregation in assay [2] is 9.3% (inactive). The nuclei count was determined as 85.3% in assay [2] and 120% in assay [3]. Besides, the fluorescence slope in assay [4] is -0.514 (inactive). Further, the NADPH fluorescence slope in assay [5] was -3e-05 (inactive). Besides, the slope in assay [6] was 0.00598 (inactive).
As for `CCOC(=O)Cc1csc(NC(=O)CSc2nnc(C(C)C)n2CC)n1`, the cell count in assay [1] was 812. In addition, the inhibition in assay [1] is -6.2% (inactive); in assay [3] it was -33.7% (inactive); in assay [7], 18.4% (inactive); in assay [8], 21.8% (inactive). Further, in assay [2], the inhibition of aggregation was 13.4% (inactive). Further, the figures for the nuclei count in assay [2] and in assay [3] were 89.5% and 119%, respectively. In assay [4], the fluorescence slope was -0.317 (inactive). In addition, the NADPH fluorescence slope in assay [5] is 1.9e-05 (inactive). In assay [6], the slope is 0.00691 (inactive).
For `COC(=O)c1cc2ccsc2n1CC(=O)N(C)c1ccccc1`, the cell count in assay [1] stood at 623. The inhibition was -15.1% (inactive) in assay [1], -29.3% (inactive) in assay [3], 13.3% (inactive) in assay [7] and 22.7% (inactive) in assay [8]. The inhibition of aggregation in assay [2] is -8.1% (inactive). For the same compound, the values for the nuclei count in assay [2] and in assay [3] were 117% and 92.2%, respectively. Moreover, the fluorescence slope in assay [4] is -0.261 (inactive). The NADPH fluorescence slope in assay [5] was 4.1e-06 (inactive). In assay [6], the slope is 0.00481 (inactive).
Take `COc1ccc(CCNc2oc(Cc3cccc4ccccc34)nc2C#N)cc1OC`: the cell count in assay [1] was 718. For the same compound, the inhibition in assay [1] was 13.9% (inactive); in assay [3] it was 24.2% (inactive); in assay [7], 17.3% (inactive); in assay [8] it was 6.78% (inactive). In addition, in assay [2], the inhibition of aggregation is 8.4% (inactive). Besides, the nuclei count in assay [2] was 81.2%; in assay [3], 88.7%. Further, the fluorescence slope in assay [4] was -0.396 (inactive). For the same compound, the NADPH fluorescence slope in assay [5] was -8.6e-06 (inactive). The slope in assay [6] is 0.00516 (inactive).
Consider `O=C(c1ncc[nH]1)c1ccccc1C(=O)N1CCOCC1`, for which the cell count in assay [1] came out at 399. Further, the inhibition in assay [1] is 15.2% (inactive); in assay [3] it was -232% (inactive); in assay [7], -6.47% (inactive); in assay [8] it was 4.36% (inactive). Also, the inhibition of aggregation in assay [2] is 27.9% (inactive). The nuclei count in assay [2] amounted to 111%; in assay [3] it was 116%. Also, the fluorescence slope in assay [4] was -0.515 (inactive). For the same compound, the NADPH fluorescence slope in assay [5] is -0.000166 (inactive). For the same compound, in assay [6], the slope is 0.00482 (inactive).
Take `O=C(NCCN1CCOCC1)c1ccc2c(c1)N(Cc1ccccc1F)C(=O)CS2`: the cell count in assay [1] was determined as 591. Moreover, the inhibition in assay [1] was 5.8% (inactive); in assay [3], -51.7% (inactive); in assay [7], 9.96% (inactive); in assay [8], 22.6% (inactive). Further, in assay [2], the inhibition of aggregation was 6% (inactive). Further, the values for the nuclei count in assay [2] and in assay [3] were 67.6% and 111%, respectively. In assay [4], the fluorescence slope was -0.456 (inactive). Besides, the NADPH fluorescence slope in assay [5] was -2e-06 (inactive). The slope in assay [6] is 0.00607 (inactive).
As for `Fc1cccc(Nc2ncnc3c2cnn3-c2ccccc2)c1`, the cell count in assay [1] amounted to 644. For the same compound, the inhibition in assay [1] was -3.3% (inactive); in assay [3], -51.7% (inactive); in assay [7], -54.2% (inactive); in assay [8], -148% (inactive). Moreover, the inhibition of aggregation in assay [2] is 0.4% (inactive). For the same compound, the nuclei count came to 109% in assay [2] and 127% in assay [3]. The fluorescence slope in assay [4] is -0.57 (inactive). Besides, the NADPH fluorescence slope in assay [5] was 4.4e-06 (inactive). Further, the slope in assay [6] was 0.00538 (inactive).
Consider `CCOC(=O)c1ccc(NC(=O)CSc2nnc(COc3ccccc3)n2C)cc1`, for which the cell count in assay [1] was found to be 393. Moreover, the inhibition in assay [1] is 2.5% (inactive); in assay [3], -25.8% (inactive); in assay [7], -1.67% (inactive); in assay [8], 29% (inactive). For the same compound, the inhibition of aggregation in assay [2] was -6.7% (inactive). For the same compound, the figures for the nuclei count in assay [2] and in assay [3] were 97.5% and 122%, respectively. In addition, the fluorescence slope in assay [4] is -0.455 (inactive). Besides, the NADPH fluorescence slope in assay [5] is -5e-05 (inactive). Moreover, in assay [6], the slope was 0.00289 (inactive).
In the case of `CS(=O)(=O)N(CC(=O)Nc1ccc2c(c1)OCCO2)Cc1ccccc1`, the cell count in assay [1] was 348. Moreover, the inhibition in assay [1] was -4.7% (inactive); in assay [3] it was 9.6% (inactive); in assay [7] it was 8.2% (inactive); in assay [8] it was 17.2% (inactive). Also, in assay [2], the inhibition of aggregation was -2.9% (inactive). The nuclei count in assay [2] turned out to be 107%; in assay [3], 105%. In addition, the fluorescence slope in assay [4] was -0.413 (inactive). The NADPH fluorescence slope in assay [5] is 3.7e-05 (inactive). Moreover, the slope in assay [6] was 0.00583 (inactive).
With `O=S1(=O)CCC(N=Cc2cc(Br)ccc2O)C1` (centres undefined), the cell count in assay [1] came out at 500. Further, the inhibition in assay [1] is -13.1% (inactive); in assay [3], 18% (inactive); in assay [7], 17.3% (inactive); in assay [8], 22.5% (inactive). In assay [2], the inhibition of aggregation is 32.5% (inactive). For the same compound, the results for the nuclei count in assay [2] and in assay [3] were 76.6% and 97.7%, respectively. Further, the fluorescence slope in assay [4] is -0.498 (inactive). For the same compound, the NADPH fluorescence slope in assay [5] is -4e-05 (inactive). The slope in assay [6] was 0.0045 (inactive).

The inhibition is the relative decrease from the control value, in per cent.

For the origin of these results see PubChem BioAssay.
